Experimental data as given in PubChem BioAssay (NCI).
Where “and” joins values, the source holds several entries; their conditions need not be identical. Equal entries are not always repeated. Compounds without any hit were thinned out: in the full panel of roughly 79,000, 15% have a hit. A structure can be active in one record and inactive in another. Calls of active or inactive are those of the source. Rule as the data show it: active = growth inhibition above about 70%; inactive = the rest.

Legend:
[1] = NCI Yeast Anticancer Drug Screen. Data for the rad50 strain (AID 155);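 also: 0% = growth of vehicle-only cultures of the same strain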; conditions: S. cerevisiae rad50 strain growth inhibition, stronger effect = higher value
Method in brief: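 Vehicle-treated cultures provide the reference for the growth inhibition reported for compound-exposed, repair-deficient yeast.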

[2] = NCI Yeast Anticancer Drug Screen. Data for the mec2-1 strain (AID 157); conditions: S. cerevisiae mec2-1 strain, stronger effect = higher value
Method in brief: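 Using mec2-1 yeast: add compound, measure growth, express inhibition versus vehicle-treated cultures.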

[3] = NCI Yeast Anticancer Drug Screen. Data for the sgs1 mgt1 strain (AID 161);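 also: 0% = growth of cultures given vehicle only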; conditions: S. cerevisiae sgs1 mgt1 strain, stronger effect = higher value
Method in brief: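 This yeast growth screen uses a strain with defined DNA-repair lesions; compound-treated growth is compared with vehicle-treated growth.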

[4] = NCI Yeast Anticancer Drug Screen. Data for the cln2 rad14 strain (AID 165);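 also: 0% = growth equal to vehicle treated cultures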; conditions: S. cerevisiae cln2 rad14 strain, stronger effect = higher value
Method in brief: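 Yeast strain cln2 rad14, bearing defects in cell cycle control and DNA repair, serves as the test system; values reflect growth inhibition compared with vehicle.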

[5] = NCI Yeast Anticancer Drug Screen. Data for the bub3 strain (AID 167); conditions: S. cerevisiae bub3 mutant strain, stronger effect = higher value
Method in brief: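 Mutant yeast screening strain plus compound; vehicle-treated cultures serve as the 0% inhibition reference.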

[6] = NCI Yeast Anticancer Drug Screen. Data for the mlh1 rad18 strain (AID 175); conditions: S. cerevisiae mlh1 rad18 strain growth inhibition, stronger effect = higher value
Method in brief: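 Steps: expose repair-defective yeast to compound; measure growth; express inhibition against vehicle-treated controls.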

[7] = NCI Yeast Anticancer Drug Screen. Data for the wt1 strain (AID 149);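 also: 0% = growth of vehicle-treated wt1 cultures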; conditions: S. cerevisiae wt1 strain (SPY 50644) growth inhibition, stronger effect = higher value
Method in brief: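 Each compound is tested on wt1 yeast and the loss of growth versus vehicle gives the inhibition value.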

[8] = NCI Yeast Anticancer Drug Screen. Data for the rad50EPP+ strain (AID 151);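 also: 0% = growth of vehicle-treated control cultures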; conditions: S. cerevisiae rad50 mutant strain, stronger effect = higher value
Method in brief: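 Read-out is yeast growth inhibition relative to vehicle; cells used were the rad50EPP+ strain.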

[9] = NCI Yeast Anticancer Drug Screen. Data for the rad14 strain (AID 159);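 also: 0% = growth of vehicle-treated control cultures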; conditions: S. cerevisiae rad14 strain growth inhibition, stronger effect = higher value
Method in brief: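 Inhibition of growth is reported for a repair-deficient yeast mutant following compound treatment, calculated relative to cultures that received vehicle.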

[10] = NCI Yeast Anticancer Drug Screen. Data for the CLN2oe strain (AID 163);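 also: 0% = growth of vehicle-only control cultures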; conditions: S. cerevisiae CLN2oe strain, stronger effect = higher value
Method in brief: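 Whole-cell yeast growth assay. A strain engineered for altered cell-cycle control received compound, and inhibition relative to vehicle-treated cultures was recorded.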

[11] = NCI Yeast Anticancer Drug Screen. Data for the wt2 strain (AID 169); conditions: S. cerevisiae wt2 strain growth inhibition, stronger effect = higher value
Method in brief: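 Treated yeast vs. vehicle-treated yeast: growth inhibition determined.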

[12] = NCI Yeast Anticancer Drug Screen. Data for the mlh1 strain (AID 171);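 also: 0% = growth of vehicle-treated control cultures of the same strain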; conditions: S. cerevisiae mlh1 strain growth inhibition, stronger effect = higher value
Method in brief: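 A yeast strain with a defined genetic lesion serves as the test organism. Cultures receive compound or vehicle, and growth is measured.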

[13] = NCI Yeast Anticancer Drug Screen. Data for the sgs1 strain (AID 173);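 also: 0% = growth of vehicle-only control cultures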; conditions: S. cerevisiae sgs1 mutant, stronger effect = higher value
Method in brief: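 A genetically defined yeast mutant is incubated with the test compound, and its growth is compared to that of the same strain given vehicle.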

[14] = NCI Yeast Anticancer Drug Screen. Data for the rad18 strain (AID 177); conditions: S. cerevisiae rad18 mutant growth inhibition, stronger effect = higher value
Method in brief: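 Measured value is growth inhibition of a yeast strain bearing a DNA repair alteration, referenced to vehicle-treated cells.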

[15] = at 5.0 µM (retest, dose inferred, filed as 0.5)
[16] = at 50.0 µM (retest, dose inferred, filed as 5.0)

Measured: growth inhibition

C[N+](C)(C)CC1CCC(C[N+](C)(C)C)C1=O (centres undefined)
inactive: [1]; [15] -1% | [1]; [16] 6% | [1]; at 50.0 µM -1.75% | [2]; [15] 11% | [2]; [16] 26% | [2]; at 50.0 µM -1.05% | [3]; [15] 0% | [3]; [16] -47% | [3]; at 50.0 µM -4.05% | [4]; [15] -7% | [4]; [16] 5% | [4]; at 50.0 µM 16.3% | [5]; [15] -2% | [5]; [16] 6% | [5]; at 50.0 µM 27.5% | [6]; [15] -3% | [6]; [16] 3% | [6]; at 50.0 µM -14.2%

C[n+]1c(/C=C/c2ccc(O)c3ncccc23)[se]c2ccccc21
inactive: [1]; [15] 22% | [2]; [15] 2% | [3]; [15] 24% | [4]; [15] 11% | [5]; [15] 2%
active: [1]; [16] 93% | [1]; at 50.0 µM 93.4% | [2]; [16] 90% | [2]; at 50.0 µM 93.5% | [3]; [16] 91% | [3]; at 50.0 µM 92.3% | [4]; [16] 88% | [4]; at 50.0 µM 92% | [5]; [16] 91% | [5]; at 50.0 µM 93%

COc1ccc(OC)c(/C=C/[N+](=O)[O-])c1
-53% (inactive) and 95% (active): [6]; [16]
-45% (inactive) and 76% (active): [4]; [16]
active: [7]; at 100.0 µM 71% | [8]; at 11.0 µM 74% | [8]; at 33.0 µM 86% | [8]; at 100.0 µM 99% | [2]; at 50.0 µM 99.7% and 98.8% | [2]; at 100.0 µM 99% | [9]; at 100.0 µM 100% | [3]; at 50.0 µM 91.3% and 99% | [10]; at 100.0 µM 95% | [4]; at 50.0 µM 98.8% and 98.4% | [5]; at 50.0 µM 99% | [5]; at 100.0 µM 99% | [11]; at 100.0 µM 85% | [12]; at 100.0 µM 98% | [13]; at 100.0 µM 100% | [6]; at 50.0 µM 97.9% and 99.5% | [14]; at 100.0 µM 96%
inactive: [7]; at 1.2 µM -6% | [7]; at 3.7 µM -7% | [7]; at 11.0 µM -9% | [7]; at 33.0 µM 7% | [8]; at 1.2 µM 29% | [8]; at 3.7 µM 59% | [2]; at 1.2 µM 1% | [2]; at 3.7 µM 2% | [2]; [15] -46% and 9% | [2]; at 11.0 µM 7% | [2]; at 33.0 µM 30% | [9]; at 1.2 µM 5% | [9]; at 3.7 µM 7% | [9]; at 11.0 µM 15% | [9]; at 33.0 µM 39% | [3]; [15] -53% and 12% | [3]; [16] 1% and 64% | [10]; at 1.2 µM 6% | [10]; at 3.7 µM 9% | [10]; at 11.0 µM 13% | [10]; at 33.0 µM 37% | [4]; [15] -60% and 2% | [5]; at 1.2 µM 0% | [5]; at 3.7 µM 6% | [5]; [15] -57% and 35% | [5]; at 11.0 µM 13% | [5]; at 33.0 µM 25% | [11]; at 1.2 µM 0% | [11]; at 3.7 µM -1% | [11]; at 11.0 µM -2% | [11]; at 33.0 µM 15% | [12]; at 1.2 µM 10% | [12]; at 3.7 µM -2% | [12]; at 11.0 µM 8% | [12]; at 33.0 µM 28% | [13]; at 1.2 µM -1% | [13]; at 3.7 µM 18% | [13]; at 11.0 µM 29% | [13]; at 33.0 µM 54% | [6]; [15] -114% and 37% | [14]; at 1.2 µM 5% | [14]; at 3.7 µM 13% | [14]; at 11.0 µM 20% | [14]; at 33.0 µM 49%
-38% (inactive) and 97% (active): [2]; [16]
-33% (inactive) and 79% (active): [5]; [16]

Cc1ccc(P(c2ccc(C)cc2)c2ccc(C)cc2)cc1
inactive: [1]; at 1.2 µM 16% | [1]; at 3.7 µM 26% | [1]; [15] 57% | [1]; at 11.0 µM 25% | [1]; at 33.0 µM 33% | [1]; at 50.0 µM 37.7% | [1]; at 100.0 µM 36% | [2]; at 1.2 µM -3% | [2]; at 3.7 µM -2% | [2]; [15] 58% | [2]; at 11.0 µM 2% | [2]; at 33.0 µM 24% | [2]; at 50.0 µM 9.9% | [2]; at 100.0 µM 32% | [3]; [15] 7% | [3]; [16] 43% | [3]; at 50.0 µM 39.2% | [5]; at 1.2 µM 20% | [5]; at 3.7 µM 43% | [5]; [15] 43% | [5]; at 11.0 µM 57% | [6]; [15] 49% | [6]; at 50.0 µM 26.4%
active: [1]; [16] 96% | [2]; [16] 98% | [5]; at 33.0 µM 78% | [5]; [16] 88% | [5]; at 50.0 µM 75.8% | [5]; at 100.0 µM 75% | [6]; [16] 97%

Cc1cc(N=Nc2ccccc2C)ccc1N
inactive: [1]; [15] 34% and 23% | [2]; [15] 46% and 23% | [3]; [15] -4% and 31% | [4]; [15] 41% and 20% | [5]; [15] 12% and 41% | [11]; at 1.2 µM 2% | [11]; at 3.7 µM -7% | [11]; at 11.0 µM 4% | [6]; [15] 32% and 35%
38% (inactive) and 97% (active): [6]; [16]
active: [1]; at 50.0 µM 91.4% and 88.5% | [2]; at 50.0 µM 93% and 91.7% | [3]; [16] 99% and 96% | [3]; at 50.0 µM 93.5% and 89.3% | [4]; [16] 98% and 96% | [4]; at 50.0 µM 91.1% and 91.5% | [5]; [16] 97% and 99% | [5]; at 50.0 µM 91.5% and 90% | [11]; at 33.0 µM 96% | [11]; at 100.0 µM 99% | [6]; at 50.0 µM 90.8% and 91.9%
44% (inactive) and 96% (active): [1]; [16]
52% (inactive) and 99% (active): [2]; [16]

COC(=O)C(C)(C)[n+]1c(C)cc(C)cc1C
inactive: [1]; [15] -13% | [1]; [16] -6% | [1]; at 50.0 µM -5.45% | [2]; [15] -5% | [2]; [16] -35% | [2]; at 50.0 µM -3% | [3]; [15] -17% | [3]; [16] -14% | [3]; at 50.0 µM -3.1% | [4]; [15] -10% | [4]; [16] -8% | [4]; at 50.0 µM -7.1% | [5]; [15] 1% | [5]; [16] 8% | [5]; at 50.0 µM -6.5% | [6]; [15] -1% | [6]; [16] 5% | [6]; at 50.0 µM 5.9%
